The text below walks through data of PubChem BioAssay.

Test [1] in a line: compound effects on lung adenocarcinoma cell viability – A549, calcein-AM fluorescence, 48 h, basal, profiling panel (AID 1162). Note: test concentration not given here. To be noted: higher = more signal.
Test [2] is described as follows: compound effects on differentiated 3T3-L1 adipocyte viability – cell-based, 3T3-L1 adipocytes, calcein-AM fluorescence, 48 h, basal, profiling panel (AID 1163). Note: test concentration not given here. The conditions noted are these: 3T3-L1 adipocytes viability, higher = more signal.
Test [3] is described as follows: compound effects on hepatocellular carcinoma cell viability – HepG2, calcein-AM fluorescence, 48 h, basal, profiling panel (AID 1164). Note: test concentration not given here. The conditions noted are these: higher = more signal.
Test [4] can be described thus: compound effects on multiple myeloma cell viability – MM1S, calcein-AM fluorescence, 48 h, basal, profiling panel (AID 1165).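 Note: viability of MM1S multiple myeloma cells under basal unstimulated conditions; test concentration not given here.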 To be noted: higher = more signal.
Test [5] in a line: calcein-AM signal in unstimulated myeloma cells – cell-based, calcein-AM fluorescence, 48 h, PK04 Diversity Set, profiling panel (AID 1166).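 Note: cells grown under basal conditions without added stimulus; test concentration not given here.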 To be noted: RPMI8226 myeloma viability, higher = more signal.
The nature of test [6]: JC-1 mitochondrial signal, unstimulated HepG2 cells – cell-based, JC-1 fluorescence, 24 h, 100 nL compound, profiling panel (AID 1167). Note: test concentration not given here. The conditions noted are these: HepG2 mitochondrial potential, higher = more signal.
A short description of test [7]: JC-1 mitochondrial signal, unstimulated adipocytes – cell-based, JC-1 fluorescence, 3T3-L1 adipocytes, 24 h, 100 nL compound, profiling panel (AID 1168). Note: test concentration not given here. To be noted: JC-1 mitochondrial fluorescence, higher = more signal, called active from +8 up or from −8 down.
The nature of test [8]: JC-1 mitochondrial signal, unstimulated myeloma cells – cell-based, JC-1 fluorescence, RPMI8226, 24 h, 100 nL compound, profiling panel (AID 1169). Note: test concentration not given here. To be noted: JC-1 mitochondrial potential fluorescence, higher = more signal.
The nature of test [9]: JC-1 mitochondrial signal, unstimulated MM1S myeloma – cell-based, JC-1 fluorescence, 24 h, 100 nL compound, profiling panel (AID 1170). Note: test concentration not given here. The conditions noted are these: MM1S mitochondrial potential, higher = more signal.
Test [10] in a line: resazurin metabolic signal in A549 cells – cell-based, resazurin fluorescence, 24 h, PK04 Diversity Set, profiling panel (AID 1171). Note: test concentration not given here. The conditions noted are these: A549 viability, higher = more signal, called active from +8 up or from −8 down. On the technique in general: Resazurin is reduced to fluorescent resorufin, in cell work by metabolically active cells.
A short description of test [11]: resazurin metabolic signal in HepG2 cells – cell-based, resazurin fluorescence, 24 h, PK04 Diversity Set, profiling panel (AID 1172). Note: test concentration not given here. The conditions noted are these: HepG2 viability, higher = more signal.
The nature of test [12]: budding yeast growth changes without added modifier – OD600, strain BY4716, 24 h, basal condition, primary screen (AID 1173). The conditions noted are these: S. cerevisiae BY4716 growth, OD600, 24 h; higher = more signal, called active from +8 up or from −8 down.
Test [13] is described as follows: viability profiling in MM1S myeloma cells – cell-based, resazurin fluorescence, basal, 24 h, PK04 Diversity Set, profiling panel (AID 1174). Note: test concentration not given here. To be noted: higher = more signal, called active from +8 up or from −8 down.
For test [14], the target named is Dihydroorotate dehydrogenase (quinone), mitochondrial (Plasmodium falciparum (isolate 3D7)) (UniProt Q08210). As to the kind of experiment: inhibition of P. falciparum DHODH – biochemical, C-terminal His tag, absorbance 600 nm, primary screen (AID 1175).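 Note: recombinant parasite enzyme with a five histidine tag at its C terminus; test concentration not given here.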 To be noted: PfDHODH enzyme, DCIP absorbance 600 nm; higher = more signal, called active from +8 up or from −8 down.

A short description of test [15]: inhibition of PAO1 biofilm formation – strain PAO1, LB-PBS medium, absorbance 600 nm, primary screen (AID 1176). Note: test concentration not given here. The conditions noted are these: P. aeruginosa PAO1 growth/biofilm, A600, 12 h; higher = more signal.
The nature of test [16]: growth modulation of vineyard yeast isolate – strain RM11-1a, OD600, basal, 24 h, primary screen (AID 1177).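 Note: cultures grown under basal conditions with no added stressor; test concentration not given here.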 The conditions noted are these: S. cerevisiae RM11-1a growth, OD600, 24 h; higher = more signal, called active from +8 up or from −8 down.
Test [17] can be described thus: growth of efflux-deficient E. coli DRC39 – strain DRC39, OD650, 24 h, E. coli filamentation inducers, primary screen (AID 1178).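 Note: growth measured as culture turbidity by optical density at 650 nm; test concentration not given here.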 The conditions noted are these: E. coli DRC39 acrAB, higher = more signal, called active from +8 up or from −8 down.
Test [18] is described as follows: growth of efflux-deficient E. coli DRC39 – strain DRC39, OD650, 48 h, E. coli filamentation inducers, primary screen (AID 1179).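 Note: screen aims at cell division blockers that make cells filament.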 The conditions noted are these: E. coli DRC39 delta-acrAB growth, higher = more signal, called active from +8 up or from −8 down.
A short description of test [19]: viability profiling in RPMI8226 myeloma cells – cell-based, resazurin fluorescence, basal, 24 h, PK04 Diversity Set, profiling panel (AID 1180).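 Note: RPMI8826 multiple myeloma cell line at 5000 cells per well; test concentration not given here.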 The conditions noted are these: higher = more signal.
Test [20] has as its target E3 ubiquitin-protein ligase XIAP (Homo sapiens) (UniProt P98170). As to the kind of experiment: small molecules binding XIAP protein – biophysical, small-molecule microarray, fluorescence 635 nm, primary screen (AID 1181).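 Note: score merges 667 nm emission and signal to noise over triplicate slides.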 The conditions noted are these: higher = more signal.

Active and inactive are the calls of the source. Unless noted, the rule behind the calls is not given here.

Chain of E3 ubiquitin-protein ligase XIAP (Homo sapiens) (P98170 whole entry, looked up): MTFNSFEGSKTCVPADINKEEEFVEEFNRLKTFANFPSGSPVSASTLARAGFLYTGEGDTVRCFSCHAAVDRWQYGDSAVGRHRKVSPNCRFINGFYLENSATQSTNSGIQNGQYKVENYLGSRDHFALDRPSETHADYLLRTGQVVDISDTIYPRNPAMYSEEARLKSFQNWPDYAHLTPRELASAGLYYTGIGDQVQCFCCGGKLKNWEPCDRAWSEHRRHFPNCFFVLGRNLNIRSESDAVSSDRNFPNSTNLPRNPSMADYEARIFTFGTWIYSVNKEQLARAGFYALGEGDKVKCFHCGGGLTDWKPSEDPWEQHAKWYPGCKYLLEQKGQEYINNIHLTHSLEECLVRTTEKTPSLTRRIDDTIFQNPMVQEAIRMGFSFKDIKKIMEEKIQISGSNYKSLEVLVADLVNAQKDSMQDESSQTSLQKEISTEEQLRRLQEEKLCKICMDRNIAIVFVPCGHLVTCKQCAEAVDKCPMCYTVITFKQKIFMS
Chain of Dihydroorotate dehydrogenase (quinone), mitochondrial (Plasmodium falciparum (isolate 3D7)) (Q08210 whole entry, looked up): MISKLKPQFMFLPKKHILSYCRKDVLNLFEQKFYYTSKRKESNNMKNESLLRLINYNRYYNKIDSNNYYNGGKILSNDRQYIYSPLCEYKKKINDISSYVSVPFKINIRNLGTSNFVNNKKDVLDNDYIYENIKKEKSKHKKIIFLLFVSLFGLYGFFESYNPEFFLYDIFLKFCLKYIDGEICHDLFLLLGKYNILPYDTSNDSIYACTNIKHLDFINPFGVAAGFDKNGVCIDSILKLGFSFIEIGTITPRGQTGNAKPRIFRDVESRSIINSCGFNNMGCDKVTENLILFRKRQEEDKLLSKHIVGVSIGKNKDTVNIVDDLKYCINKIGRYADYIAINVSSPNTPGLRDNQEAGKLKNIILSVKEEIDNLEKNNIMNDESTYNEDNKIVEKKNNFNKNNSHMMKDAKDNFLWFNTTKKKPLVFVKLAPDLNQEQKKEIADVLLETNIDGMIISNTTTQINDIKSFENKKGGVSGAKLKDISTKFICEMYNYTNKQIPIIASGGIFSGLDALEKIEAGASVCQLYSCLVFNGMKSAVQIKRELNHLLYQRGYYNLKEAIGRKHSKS

For the compound `C=C(CCCC)C(=O)CC[C@H](OC(=O)c1cccnc1)c1cccc(OCCO)c1`, the z-score is 0.952 in test [1]; 0.136 in test [2]; 0.316 in test [3]; -3.35 in test [4]; -2.66 in [5]; 1.39 in test [6]. Also, the z-score in [7] was 0.139 (inactive); in [8], -0.726; in [9] it was -0.592; in test [10], 0.358 (inactive); in test [11], -0.53; in test [12], 0.704 (inactive). Besides, the z-score in test [13] was -1.29 (inactive); in test [15], -0.21 (inactive); in test [16] it was 1.7 (inactive); in [17] it was 0.477 (inactive); in test [18] it was 0.262 (inactive); in [19], -2.01. Also, the composite z-score in test [14] is -0.455 (inactive); in [20] it was -0.0582.
Take `COc1cccc(C(=O)O[C@H]2CC[C@]3(C)C4=C(CCC3C2(C)C)[C@]2(C)CC[C@H]([C@H](C)CCCC(C)C)[C@@]2(C)CC4)c1` (stereo not given in full): the z-score in test [1] was 0.583; in [2], 0.146; in test [3] it was 0.689; in test [4], -0.56; in test [5], 0.241; in [6] it was 1.28. The z-score in [7] was 0.387 (inactive); in test [8] it was -0.0502; in [9], -1.49; in test [10], 0.479 (inactive); in test [11] it was 0.514; in test [12], -0.488 (inactive). Besides, the z-score in test [13] was 0.697 (inactive); in test [15] it was 0.671 (inactive); in test [16] it was -1.62 (inactive); in [17] it was 0.621 (inactive); in test [18], 1.18 (inactive); in test [19] it was 0.815. The values for the composite z-score in test [14] and in [20] were -2.17 (inactive) and 0.132, respectively.
Consider `C[C@]1(C(=O)NCc2ccccc2)c2ccccc2C(=O)N(Cc2cc(F)cc(C(F)(F)F)c2)[C@H]1c1ccc(CO)cc1`, for which the z-score in test [1] is 0.179; in [2] it was -0.628; in [3], 1.11; in [4], 0.304; in test [5], 0.411; in test [6], 2.16. The z-score was 0.41 (inactive) in [7]; 0.714 in test [8]; -0.765 in [9]; -0.375 (inactive) in [10]; -0.555 in [11]; -0.276 (inactive) in test [12]. For the same compound, the z-score was -0.179 (inactive) in test [13]; 0.155 (inactive) in test [15]; 0.179 (inactive) in test [16]; 1.2 (inactive) in [17]; 1.6 (inactive) in test [18]; 0.0748 in test [19]. Also, the composite z-score in test [14] was 0.225 (inactive); in test [20], 0.0256.
On to `COC(=O)[C@]1(Cc2ccccc2N=[N+]=[N-])N=C(c2ccc(OCCCO)cc2)O[C@@H]1c1ccccc1N=[N+]=[N-]`, for which the z-score was -3.83 in [1]; -0.504 in [2]; -5.54 in test [3]; -3.59 in test [4]; -3.94 in [5]; -2.39 in [6]. The z-score in test [7] was -0.708 (inactive); in test [8], -1.2; in [9], -2.8; in test [10], -2.87 (inactive); in [11] it was -3.41; in [12], -0.569 (inactive). For the same compound, the z-score in [13] was -6.71 (inactive); in [15], 0.755 (inactive); in test [16], -0.0599 (inactive); in test [17], 0.2 (inactive); in test [18] it was -0.54 (inactive); in test [19], -7. Besides, the composite z-score in test [14] was 0.519 (inactive); in test [20], 0.165.
With `C[C@H]1NC(=O)[C@H](Cc2ccccc2)NC(=O)[C@@]23C(=O)N[C@@H](Cc4ccccc4)C2[C@H](C)[C@@]2(C)O[C@H]2C3/C=C/C/C=C\CNC1=O` (stereo not given in full), the z-score is 1.1 in test [1]; 0.827 in test [2]; 0.514 in test [3]; -0.0775 in test [4]; -1.27 in test [5]; 0.542 in test [6]. The z-score in test [7] is 0.342 (inactive); in test [8] it was 0.0827; in test [9], 0.782; in [10], 0.229 (inactive); in test [11] it was -0.23; in test [12], 0.0145 (inactive). For the same compound, the z-score was 0.557 (inactive) in test [13]; -0.246 (inactive) in test [15]; 1.16 (inactive) in [16]; 1.32 (inactive) in [17]; 0.64 (inactive) in [18]; 1.07 in [19]. In addition, the composite z-score in [14] was 0.742 (inactive); in test [20], -0.173.
On to `C=CC[C@@]1(C(=O)NCC(O)CO)N=C(c2ccc(OCCCO)cc2)O[C@@H]1c1ccccc1N=[N+]=[N-]` (stereo not given in full), for which the z-score in [1] was -0.112; in test [2], 1.37; in test [3], -0.805; in test [4], -0.494; in test [5], -1.14; in test [6], 0.582. Besides, the z-score in test [7] was -0.343 (inactive); in test [8], -0.164; in test [9] it was -1.17; in test [10] it was 0.695 (inactive); in test [11] it was 0.896; in test [12], -0.965 (inactive). Moreover, the z-score in test [13] is -0.12 (inactive); in test [15], -0.0709 (inactive); in test [16], 0.0157 (inactive); in test [17], 1.69 (inactive); in test [18], 1.29 (inactive); in test [19], -0.274. For the same compound, the figures for the composite z-score in test [14] and in test [20] were -0.269 (inactive) and 0.0049, respectively.
As for `COCCOC(=O)N1C(=O)[C@@]2(c3cc(C#CCCO)ccc31)[C@H](c1ccccc1OCCO)N1[C@H](c3ccccc3)[C@H](c3ccccc3)OC(=O)[C@H]1[C@@H]2C(=O)N1CCN(c2ncccn2)CC1`, the z-score in [1] is -0.442; in test [2], -0.692; in test [3], 0.0682; in [4], -0.448; in test [5], -0.0718; in [6] it was 0.609. Moreover, the z-score was 0.188 (inactive) in test [7]; -0.0523 in [8]; -1.1 in test [9]; -0.467 (inactive) in test [10]; -0.0071 in test [11]; 1.42 (inactive) in [12]. For the same compound, the z-score in [13] was -0.285 (inactive); in test [15], 1.6 (inactive); in [16], 2.18 (inactive); in [17] it was -0.0933 (inactive); in test [18], -0.27 (inactive); in test [19] it was -0.803. For the same compound, the composite z-score was -0.465 (inactive) in [14] and -0.0304 in test [20].
With `COCCOC(=O)N1C(=O)[C@@]2(c3cc(C#CCNC(N)=O)ccc31)[C@H](c1ccc(O)cc1)N1[C@H](c3ccccc3)[C@H](c3ccccc3)OC(=O)[C@H]1[C@@H]2C(=O)NC[C@H](O)c1ccccc1`, the z-score was -0.276 in test [1]; -0.202 in [2]; 0.108 in [3]; 0.208 in [4]; -0.197 in [5]; -1.48 in [6]. The z-score was -0.563 (inactive) in [7]; 0.326 in test [8]; -0.0292 in [9]; -0.803 (inactive) in test [10]; -0.197 in test [11]; 0.947 (inactive) in test [12]. Moreover, the z-score was 0.302 (inactive) in [13]; 0.69 (inactive) in [15]; 1.23 (inactive) in [16]; 0.248 (inactive) in test [17]; 0.193 (inactive) in test [18]; -0.949 in test [19]. Also, the composite z-score in test [14] was 0.924 (inactive); in test [20] it was -0.0807.
